Source: PubChem BioAssay (National Center for Advancing Translational Sciences (NCATS))
Most compounds without a hit are left out; they make up all but 1.9% or so of the library.
Abeta rescue: compounds reversing amyloid beta toxicity in yeast; yeast expressing A-beta42, growth rescue, OD600, 48 h; response scale: 0% DMSO, 100% iron-clioquinol control; Potency, µM (series often up to 46.1 µM), most hits filed as activators; 410,000 tested, 0.063% active; further: nearly all actives have a fitted effect of over 55% in size
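Growth rescue measured by 600 nm absorbance after 48 h yeast culture at 30 C with compound. Values normalized between DMSO and an equimolar ferric chloride plus clioquinol control.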
TDP43 rescue: inhibitors of TDP-43 toxicity in yeast. AID 652104. Potency, µM (titrated, usually from 46.1 µM), hits mostly activators. TDP-43 expressing yeast growth rescue, BacTiter-Glo, 24 h. 410,000 tested, 1.8% active; further: nearly all actives have a fitted effect of over 50% in size
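Galactose-induced TDP-43 yeast, OD600=0.02, compound pinned; 24 hr, 30 deg C; BacTiter-Glo luminescence for growth. Inhibitors of TDP-43 toxicity read as activators.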
aSyn yeast inh: alpha-synuclein toxicity inhibition in yeast; Potency, µM (titrated, usually from 46.1 µM), most hits filed as activators; Yeast expressing alpha-synuclein, growth rescue, BacTiter-Glo, 24 h; 370,000 tested, 0.14% active; AID 652106; further: nearly all actives have a fitted effect of over 65% in size
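Galactose-induced alpha-syn yeast (OD600=0.02, raffinose-pregrown) + pinned cpd, 24 hr, 30 deg C; growth by BacTiter-Glo luminescence. Growth restoration scores as activation.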
LDHA block: LDHA (human) enzyme inhibition. P00338. purified LDHA, NADH/diaphorase-resazurin fluorescence; active compounds read low. activity change, % (values are at about 110 or 230 µM). 480,000 tested, 0.15% active; in the data active means activity change below about -30%; inconclusive means mostly about -25% to -30%
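Human LDH5 at 2 nM final in Tris HCl pH 7.4 with 0.06 mM NADH and 0.2 mM pyruvate, reacted 5 minutes at room temperature. Remaining NADH coupled via diaphorase/resazurin; resorufin fluorescence read at 0 and 20 minutes, normalized to enzyme-free and DMSO wells.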
FUS suppressor: suppressors of FUS proteinopathy in yeast | Potency, µM (doses to about 76.6 µM), hits mostly activators | 390,000 tested, 0.24% active | S. cerevisiae FUS-expressing, growth rescue, OD600, 24 h; further: nearly all actives have a fitted effect of over 55% in size
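Quantitative HTS measuring growth restoration of FUS-toxic yeast. Galactose-induced cells (OD 0.005) were exposed 24hr at 30C to compounds at several concentrations, then absorbance at 600 nm was recorded.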
PTHR1 agonist: activates the human parathyroid hormone receptor PTHR1; Q03431; HEK293 GP2 PTHR1 cells, GloSensor cAMP luminescence, 1 h; Potency, µM (titrated, usually from 115 µM), actives largely listed as activators; 410,000 tested, 0.075% active; further: nearly all actives have a fitted effect of over 55% in size
Target sequence (Q03431 whole entry, looked up): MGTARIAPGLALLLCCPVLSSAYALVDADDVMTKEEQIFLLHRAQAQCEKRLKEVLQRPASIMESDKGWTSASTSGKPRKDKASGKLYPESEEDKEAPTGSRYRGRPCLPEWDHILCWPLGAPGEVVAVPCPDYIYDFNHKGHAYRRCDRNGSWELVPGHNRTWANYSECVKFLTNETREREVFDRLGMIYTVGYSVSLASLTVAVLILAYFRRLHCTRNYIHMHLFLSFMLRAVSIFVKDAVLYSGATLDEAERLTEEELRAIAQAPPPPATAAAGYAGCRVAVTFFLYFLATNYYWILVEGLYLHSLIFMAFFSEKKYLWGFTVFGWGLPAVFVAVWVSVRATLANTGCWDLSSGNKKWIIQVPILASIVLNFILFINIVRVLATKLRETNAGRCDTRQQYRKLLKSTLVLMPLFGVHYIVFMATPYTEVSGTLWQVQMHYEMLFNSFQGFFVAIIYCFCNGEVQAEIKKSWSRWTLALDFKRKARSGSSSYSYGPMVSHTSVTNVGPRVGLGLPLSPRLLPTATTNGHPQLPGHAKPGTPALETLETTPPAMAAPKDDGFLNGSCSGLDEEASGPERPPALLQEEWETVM
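HEK-293-derived GP2 cells expressing PTHR1 and a GloSensor cAMP reporter, 3,000/well, plated overnight, given luciferin plus IBMX (each 0.5 mM as added) for 1 h at 37 °C, then compound for 1 h at 37 °C. Luminescence was read after 15 min at room temperature.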
Hits are given with their value; – = inactive; ? = inconclusive; · = no result shown. Unless noted, the call rests on the fitted dose curve; in most records, active means well fitted curve in the direction sought with a large enough effect; inconclusive means small, poorly fitted or top-dose-only effect, or another doubt; inactive means no such curve, though single readings can be large; an effect the other way counts as inactive or inconclusive.

SMILES	Abeta rescue	TDP43 rescue	aSyn yeast inh	LDHA block	FUS suppressor	PTHR1 agonist
CCCOc1ccc(C(=O)NNC(=S)NC(=O)c2ccco2)cc1	–	6.3µM	–	–	–	–
CC(=O)Nc1ncnc2c1c(-c1ccc(Cl)cc1)nn2C(C)(C)C	–	–	3.55µM	–	–	–
Cc1nc(C(=O)Nc2cccc(Cl)c2)nn1-c1cc(OC(C)C)c(Cl)cc1Cl	–	–	–	–	31.6µM	?
CN(C(=O)c1ccc2c(c1)C(=O)N(CCC1=CCCCC1)C2=O)C1CCCCC1	–	22.4µM	–	–	–	–
CC(=O)c1ccc(N2CCN(C(=O)c3csc(-c4ccc(C(C)C)cc4)n3)CC2)cc1	·	·	·	–	·	·
CC(C)c1cnc2c(c1SCC(=O)Nc1cccc(F)c1)c(=O)n(C)c(=O)n2C	–	35µM	·	–	–	–
CC(C)(C)C(=O)/C=C/c1ccc([N+](=O)[O-])cc1	·	·	·	–	·	·
CC(C)NC(=O)NC(=O)CN(C)Cc1cccc(C#N)c1	·	·	·	–	·	·
COc1ccc(OC)c(-c2nnc3n2N=C(c2ccc(OC)c(OCC4CC4)c2)CS3)c1	–	·	·	–	28µM	–
COc1ccc([N+](=O)[O-])c(C=CC(=O)c2ccccn2)c1	–	2.8µM	20µM	–	–	–
CCN(CC)C(=O)c1ccc2c(c1)N(Cc1c(F)cccc1Cl)C(=O)c1ccccc1S2	–	22µM	·	–	?	–
Cc1[nH]c2ccccc2c1C(=O)C(=O)NC(C)c1ccccc1 (stereo not given)	·	·	·	–	·	·
O=C(O)c1ccc(CNCc2ccc(-c3ccccc3)o2)cc1	·	·	·	–	·	·
O=C1C=C(c2cccc(OCc3ccccc3)c2)C[C@@H](c2ccc3c(c2)OCO3)C1	–	–	–	–	–	–
COc1ccc(CCC(=O)C(C#N)C(=O)Nc2cccc(C)c2)cc1 (stereo not given)	·	·	·	–	·	·
COc1ccc(-c2nc3c(C)cc(Br)cn3c2Cc2cccc(F)c2)cc1OC	–	15.8µM	–	–	?	–
COc1ccccc1N1CCN(C(C(=O)O)c2c[nH]c3cc(OCc4ccccc4)ccc23)CC1 (stereo not given)	·	·	·	–	·	·
Cc1ccc(OCc2nc(C#N)c(NCc3ccco3)o2)cc1	–	11µM	–	–	–	–
c1csc(-c2ccc3nncn3c2)c1	–	–	–	–	–	–
Clc1ccc2nc(-c3ccccc3)c(Cc3ccccc3)n2c1	–	–	–	–	–	–
CCOC(=O)c1ccc(S(=O)(=O)Nc2cc(C(C)(C)C)no2)cc1	–	12.6µM	–	–	–	–
COc1ccccc1C=C1SC(=S)NC1=O	–	–	–	–	·	–
COc1cccc(C(=O)Nc2ccc(-n3nncc3-c3ccccc3)cc2)c1	–	35µM	·	–	?	–
Cc1ccc(-c2nc3sc(CCNC(=O)c4ccc(Br)o4)c(C)n3n2)cc1	–	18µM	·	–	?	–
Cc1ccc(C2=NC3(CCCC3)NC2=S)cc1	?	?	–	–	–	–
SMILES	Abeta rescue	TDP43 rescue	aSyn yeast inh	LDHA block	FUS suppressor	PTHR1 agonist
Cc1cc(C)n2nc(-c3cccc(Br)c3)cc2n1	–	11.2µM	–	–	–	–
COc1cccc(CN2CCCCCC2c2cccs2)c1OC (stereo not given)	·	·	·	–	·	·
Cc1ccc2nc(C)cc(C(=O)NC3CCC(O)CC3)c2c1 (stereo not given)	·	·	·	–	·	·
Cc1cc(Cl)ccc1OCC(=O)N1CCCN(C(=O)COc2ccc(Cl)cc2C)CC1	–	25µM	?	–	·	–
COc1ccccc1-c1csc(C(O)c2ccc(F)cc2)n1 (stereo not given)	–	?	–	–	–	–
N/C(=N\OC(=O)c1ccc(Cl)c(Cl)c1)c1ccccn1	–	–	–	–	–	–
CC(C)Oc1ccc(C2CC(=O)N(c3cccc(Br)c3)C2=O)cc1 (stereo not given)	–	20µM	–	–	–	–
COc1ccc2nc3oc(C(=O)N4CCCCC4)cc3cc2c1	–	?	–	–	–	–
CCn1cc(S(=O)(=O)Nc2ccn(Cc3ccccc3Cl)n2)c(C)n1	·	·	·	–	·	·
CCC(O)c1cc2c(cc1NC(=O)c1cccc(Br)c1)OCCO2 (stereo not given)	–	12.6µM	–	–	–	–
O=C(CSc1nccn1-c1cccc(Cl)c1)Nc1ccc2c(c1)OCO2	–	18µM	·	–	–	–
CCCCn1nnnc1NCc1ccc(N2CCCC2)cc1	–	–	–	–	28µM	–
Cc1cnc(NC(=O)CSc2nc3ccccc3s2)s1	–	14µM	–	–	–	–
O=C(OCc1coc(-c2cccs2)n1)c1ccc2c(c1)OCCCO2	·	·	·	–	·	·
Cc1cnc(NC(=O)CSc2ccc(Cl)cc2)s1	?	11µM	–	–	–	–
CN(C)CC(C(=O)c1ccccc1)c1ccccc1 (stereo not given)	–	–	–	–	·	–
c1ccc(-c2cnc(-c3ccccc3)nn2)cc1	–	–	–	–	–	–
N#Cc1ccc(OCc2cccc(S(=O)(=O)N3CCOCC3)c2)cc1	–	?	–	–	–	–
CCC(=O)NC(=S)NNC(=O)c1ccc(OC)cc1	10µM	–	10µM	–	–	–
COc1cccc(NC(=O)COc2cc(O)c3c(c2)OC(C)(C)CC3=O)c1	–	17.8µM	–	–	–	–
Cc1cc(C(=O)OCC(=O)Nc2ccc(C)c(C)c2)c2ccccc2n1	·	·	·	–	·	·
O=C(C[n+]1c2ccccc2cc2ccccc21)c1ccc(F)cc1	·	·	–	-44.9	·	·
O=C(CSc1nnnn1Cc1ccccc1)N1N=C(c2cc3ccccc3o2)CC1c1ccco1 (stereo not given)	·	·	·	–	·	·
